The values that follow come from PubChem BioAssay (NCI).

What all share (assay): NCI-60 one-dose screen, 48 h (100 = growth as untreated, 0 = no growth, -100 = all killed)
Conditions in all cases: 10 µM

The test system of assay [1] is RPMI-8226 leukemia.
The test system of assay [2] is OVCAR-8 ovarian.
In assay [3] the test system is OVCAR-5 ovarian.
Assay [4] relates to OVCAR-4 ovarian.
The subject of assay [5] is SK-OV-3 ovarian.
The subject of assay [6] is IGROV1 ovarian.
Assay [7] concerns OVCAR-3 ovarian.
Assay [8] concerns NCI/ADR-RES ovarian.
Assay [9] deals with HS 578T breast.

Compounds without any hit were thinned out: in the full panel of roughly 83,000, 20% have a hit.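 Activity criterion: percent growth below 10, measured after cells in 96-well plates were exposed to a single compound concentration for 48 hours.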 Values without a mark were called inactive. The source made the active and inactive calls.

Turning to `O=C1Nc2ccc(Cl)cc2/C1=C/c1ccc(OCc2ccc(Br)cc2F)cc1`, the growth in [1] was 44.7%; in assay [2], 5.33% (active); in assay [3], 70.6%; in assay [4], -20.5% (active); in assay [5] it was 25.1%; in assay [6], 39.2%. For the same compound, the figures for the growth in assay [7] and in assay [8] were 0.51% (active) and 13.1%, respectively.
For the compound `COc1ccc(CCN2C(=O)/C(=C/c3csc(C#N)n3)SC2=S)cc1OC`, the growth was -7.56% (active) in [1]; 69.2% in assay [2]; 116% in assay [3]; 66.3% in [4]; 107% in [5]; 90.7% in assay [6]. Moreover, the growth is -17.7% (active) in [7] and 93.3% in [8].
As for `CC(=O)Nc1nc(-c2ccc(N3CCN(C)CC3)c(NS(=O)(=O)c3cccc4c(N(C)C)cccc34)c2)cs1`, the growth in assay [1] is 6.29% (active); in assay [2] it was 76.7%; in [3], 83.4%; in [4], 68.8%; in assay [5], 63.9%; in assay [6], 84.8%. Also, the results for the growth in assay [7], in assay [9] and in assay [8] were 78.9%, 41% and 94.8%, respectively.
As to `O=C(c1ccccc1)n1ccc(-c2cc3cc(Br)ccc3oc2=O)n1`, the growth in assay [1] was 24.6%; in assay [2], 22.5%; in assay [3], 34.6%; in [4], 26.2%; in assay [6], 16%; in assay [7], 38.8%. The growth in assay [9] was 48.5%; in assay [8], -2.98% (active).
Consider `Cc1ccc(C(=O)NCCCNc2nc(Nc3ccc(N4CCN(C)CC4)cc3)nc3ccsc23)cc1`, for which the growth is 10.1% in assay [1]; 29.2% in assay [2]; 69.1% in assay [3]; 39.6% in assay [4]; 92.9% in assay [5]; 69.2% in assay [6]. The growth in assay [7] is 31%; in assay [9], 66.9%; in assay [8], 46.5%.
As to `Cc1ccc(CSc2nc(-c3ccc(F)cc3)c(C#N)c(=O)[nH]2)cc1`, the growth is 91.5% in assay [1]; 97.8% in [2]; 99% in assay [3]; 96.5% in assay [4]; 105% in [5]; 113% in assay [6]. In addition, the values for the growth in [7], in assay [9] and in [8] were 102%, 105% and 95.9%, respectively.
As for `C=C(C)[C@@H]1CC[C@]2(C(=O)OC)CC[C@]3(C)[C@H](CC[C@@H]4[C@@]5(C)CC[C@H](N)C(C)(C)[C@@H]5CC[C@]43C)[C@@H]12`, the growth in [1] is -30.7% (active); in [2], -77.4% (active); in [3], -100% (active); in assay [4], -93.1% (active); in assay [6], -95.8% (active); in assay [7], -78.1% (active). Besides, the results for the growth in assay [9] and in [8] were -59.3% (active) and -83% (active), respectively.
Turning to `O=C(c1ccc(Cl)cc1)C1[C@H](c2ccc(Br)cc2)[C@@H](c2ccccc2)NC12C(=O)Nc1ccccc12` (stereo partly drawn), the growth in [1] was -8.78% (active); in assay [2], 7.73% (active); in [4] it was 12%; in [5], 12.7%; in assay [6] it was 6.67% (active); in assay [7], -30.1% (active). Also, the growth in assay [9] was -8.79% (active).
With `COc1ccc(CCN2C(=O)/C(=C/c3csc(C#N)n3)SC2=S)cc1`, the growth in assay [1] was -0.42% (active); in [2], -5.34% (active); in assay [3], 76.7%; in [4], 38.4%; in [5] it was 96.3%; in assay [6], 26.8%. Also, the figures for the growth in assay [7] and in assay [8] were -39% (active) and 47%, respectively.
Take `COc1ccc([C@H]2C(C(=O)c3ccc(Cl)cc3)C3(N[C@@H]2c2ccccc2)C(=O)Nc2ccc(Cl)cc23)cc1` (stereo partly drawn): the growth in assay [1] is -11% (active); in assay [2] it was 15.3%; in [4], 20.4%; in assay [5] it was 17.3%; in [6], -1.76% (active); in assay [7] it was -10.8% (active). The growth in assay [9] is -10.1% (active).
Consider `COc1ccc2nc(Cl)c(-c3cc(-c4ccccc4)nc(=O)[nH]3)cc2c1`, for which the growth in assay [1] was -14.7% (active); in assay [2] it was 11.3%; in assay [3], 93.1%; in assay [4] it was 85.3%; in assay [5], 108%; in [6], 78.2%. In addition, the growth was 16.6% in assay [7], 77.3% in assay [9] and 6.75% (active) in assay [8].
As for `O=c1oc2ccc(-c3ccc(F)cc3F)cc2c(=O)n1-c1ccc(Cl)c(C(F)(F)F)c1`, the growth is -32.1% (active) in [1]; 6.71% (active) in assay [2]; -2.12% (active) in assay [3]; 16.1% in [4]; -4.08% (active) in [5]; 17.8% in [6]. For the same compound, the values for the growth in [7] and in assay [8] were 11.7% and -12.2% (active), respectively.
As to `Cc1ccc(S(=O)(=O)c2nc(-c3ccccc3)oc2S(=O)(=O)CC(=O)N2CCCC2)cc1`, the growth in assay [1] is -53.4% (active); in [2], -86.7% (active); in [3], -87.2% (active); in [4], -92.7% (active); in [5] it was 68.4%; in assay [6] it was 18.4%. The growth in [7] was -92.8% (active); in assay [8], -69.5% (active).
Regarding `Cc1ccc(C(=O)Nc2ccc(-n3c(C)nc4c(cnn4-c4ccccc4)c3=O)cc2)cc1`, the growth is 58.4% in [1]; 76.8% in assay [2]; 86% in assay [3]; 49.8% in assay [4]; 97.4% in assay [5]; 71.6% in [6]. Further, the growth in assay [7] is 97%; in assay [9], 84.8%; in assay [8] it was 52.7%.
With `CN1CCN(c2ccc(Nc3nc(NCCCNC(=O)C4CCCCC4)c4sccc4n3)cc2)CC1`, the growth in [1] was -12.3% (active); in [2], 57.5%; in assay [3], 67.3%; in [4] it was 48.9%; in assay [6], 76.9%; in assay [7], 33.4%. Moreover, the growth in [9] was 42.9%; in assay [8], 74.3%.
